Settings in all cases: mRNA level, 48 h; actives raise or lower the signal
Read-out in experiment [1]: Cyclin D1 (CCND1), CCND1 (gene 595)
In words: LTEA_HepaRG_CCND1: Life Technologies and Expression Analysis (LTEA) Assay for Cyclin D1 (CCND1) using HepaRG (AID 2283451). A digest of the protocol: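 Differentiated human HepaRG cells in serum-free induction medium were exposed 48 h to eight half-log concentrations up to 100 uM in 0.5% DMSO; mRNA quantified by TaqMan qRT-PCR, normalized to ACTB, GAPDH, POLR2A, fitted bidirectionally versus DMSO.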

Read-out in experiment [2]: catalase (CAT), CAT (gene 847)
Briefly: LTEA_HepaRG_CAT: Life Technologies and Expression Analysis (LTEA) Assay for catalase (CAT) using HepaRG (AID 2283452). A digest of the protocol:
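HepaRG cells in serum-free induction medium, 0.5% DMSO vehicle, exposed 48 h in duplicate over 8 half-log concentrations from 100 uM. CAT mRNA measured by qRT-PCR, normalized to ACTB, GAPDH, POLR2A; bidirectional fit versus DMSO.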

Read-out in experiment [3]: flavin-containing dimethylaniline monooxygenases 3 (FMO3), FMO3 (gene 2328)
Briefly: LTEA_HepaRG_FMO3: Life Technologies and Expression Analysis (LTEA) Assay for flavin-containing dimethylaniline monooxygenases 3 (FMO3) using HepaRG (AID 2283453). A digest of the protocol: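 Differentiated HepaRG cells in serum-free induction medium, exposed 48 h in duplicate to 8 half-log concentrations up to 100 uM in 0.5% DMSO. FMO3 mRNA by qRT-PCR, normalized to ACTB, GAPDH, POLR2A; bidirectional fit vs DMSO.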

Read-out in experiment [4]: Cytochrome P450 (CYP1A1), CYP1A1 (gene 1543)
In words: LTEA_HepaRG_CYP1A1: Life Technologies and Expression Analysis (LTEA) Assay for Cytochrome P450 (CYP1A1) using HepaRG (AID 2283454). A digest of the protocol:
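Differentiated HepaRG cells in serum-free induction medium were exposed in duplicate for 48 h to eight half-log concentrations up to 100 uM in 0.5% DMSO. CYP1A1 mRNA was quantified by TaqMan qRT-PCR, normalized to ACTB, GAPDH and POLR2A.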

Read-out in experiment [5]: CFLAR gene, CFLAR (gene 8837)
Briefly: LTEA_HepaRG_CFLAR: Life Technologies and Expression Analysis (LTEA) Assay for CFLAR gene using HepaRG (AID 2283455). A digest of the protocol: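 Differentiated HepaRG cells in serum-free induction medium were exposed 48 h in duplicate to eight half-log concentrations up to 100 uM in 0.5% DMSO; mRNA measured by TaqMan qRT-PCR, normalized to ACTB, GAPDH, POLR2A; bidirectional fitting versus DMSO.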

Read-out in experiment [6]: Forkhead box O1 (FOXO1), FOXO1 (gene 2308)
In words: LTEA_HepaRG_FOXO1: Life Technologies and Expression Analysis (LTEA) Assay for Forkhead box O1 (FOXO1) using HepaRG (AID 2283456). A digest of the protocol:
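Differentiated HepaRG cells, in serum-free induction medium with 0.5% DMSO, exposed 48 h in duplicate to 8-point half-log series from 100 uM. FOXO1 mRNA measured by TaqMan qRT-PCR, normalized to ACTB, GAPDH, POLR2A; bidirectional fit versus DMSO.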

Read-out in experiment [7]: growth arrest and DNA damage 45 (GADD45A), GADD45A (gene 1647)
Briefly: LTEA_HepaRG_GADD45A: Life Technologies and Expression Analysis (LTEA) Assay for growth arrest and DNA damage 45 (GADD45A) using HepaRG (AID 2283458). A digest of the protocol: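 Cells plated and cultured 48 h, switched to serum-free induction medium, then dosed for 48 h (100 uM top, half-log dilutions, 0.5% DMSO). RNA was isolated and transcript measured by Fluidigm qRT-PCR.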

Read-out in experiment [8]: Forkhead box O3 (FOXO3), FOXO3 (gene 2309)
Briefly: LTEA_HepaRG_FOXO3: Life Technologies and Expression Analysis (LTEA) Assay for Forkhead box O3 (FOXO3) using HepaRG (AID 2283459). A digest of the protocol:
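Differentiated human HepaRG cells, 48 h post-plating, exposed in duplicate for 48 h in serum-free induction medium; 8-point half-log series from 100 uM in 0.5% DMSO. FOXO3 mRNA by TaqMan qRT-PCR, normalized to ACTB/GAPDH/POLR2A; bidirectional fit versus DMSO.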

Read-out in experiment [9]: ABC Transporter (ABCB1), ABCB1 (gene 5243)
In words: LTEA_HepaRG_ABCB1: Life Technologies and Expression Analysis (LTEA) Assay for ABC Transporter (ABCB1) using HepaRG (AID 2283460). A digest of the protocol: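 HepaRG cells exposed in duplicate for 48 h in serum-free induction medium to eight half-log concentrations up to 100 uM in 0.5% DMSO. ABCB1 mRNA quantified by qRT-PCR, normalised to ACTB, GAPDH and POLR2A; fitted bidirectionally versus DMSO.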

Read-out in experiment [10]: growth arrest and DNA damage 45 (GADD45B), GADD45B (gene 4616)
In words: LTEA_HepaRG_GADD45B: Life Technologies and Expression Analysis (LTEA) Assay for growth arrest and DNA damage 45 (GADD45B) using HepaRG (AID 2283461). In short, it runs like this:
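Differentiated HepaRG cells, plated 48 h then switched to serum-free induction medium, were exposed 48 h in duplicate to eight half-log concentrations from 100 uM in 0.5% DMSO; mRNA quantified by qRT-PCR, normalized to ACTB/GAPDH/POLR2A, bidirectional fit versus DMSO.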

Read-out in experiment [11]: ABC Transporter (ABCC3), ABCC3 (gene 8714)
Briefly: LTEA_HepaRG_ABCC3: Life Technologies and Expression Analysis (LTEA) Assay for ABC Transporter (ABCC3) using HepaRG (AID 2283462). A digest of the protocol: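 HepaRG cells in serum-free induction medium were exposed for 48 h in duplicate to 8-point half-log concentrations topping at 100 uM in 0.5% DMSO. ABCC3 mRNA was measured by qRT-PCR normalized to ACTB, GAPDH and POLR2A, with bidirectional fitting versus DMSO.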

Read-out in experiment [12]: ABC Transporter (ABCB11), ABCB11 (gene 8647)
Briefly: LTEA_HepaRG_ABCB11: Life Technologies and Expression Analysis (LTEA) Assay for ABC Transporter (ABCB11) using HepaRG (AID 2283463). A digest of the protocol:
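Differentiated human HepaRG cells in serum-free induction medium, dosed in duplicate for 48 h. Eight-point half-log series from 100 uM in 0.5% DMSO; ABCB11 mRNA by qRT-PCR, normalized to ACTB, GAPDH, POLR2A, fitted bidirectionally versus DMSO.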

Read-out in experiment [13]: ABC Transporter (ABCC2), ABCC2 (gene 1244)
Briefly: LTEA_HepaRG_ABCC2: Life Technologies and Expression Analysis (LTEA) Assay for ABC Transporter (ABCC2) using HepaRG (AID 2283464). A digest of the protocol:
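HepaRG cells were plated 48 h, switched to serum-free induction medium, then exposed in duplicate for 48 h to 8 concentrations (top 100 uM, half-log steps, 0.5% DMSO). ABCC2 mRNA was measured by qRT-PCR normalized to ACTB/GAPDH/POLR2A; bidirectional fitting versus DMSO.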

Read-out in experiment [14]: Broad substrate specificity ATP-binding cassette transporter ABCG2 (Homo sapiens) (UniProt Q9UNQ0)
In words: LTEA_HepaRG_ABCG2: Life Technologies and Expression Analysis (LTEA) Assay for ABC Transporter (ABCG2) using HepaRG (AID 2283465). A digest of the protocol: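 Differentiated HepaRG cells were exposed for 48 h in serum-free induction medium to 8 half-log concentrations, top 100 uM, in 0.5% DMSO. ABCG2 mRNA was measured by qRT-PCR, normalized to ACTB, GAPDH and POLR2A, with bidirectional fitting versus DMSO.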

Read-out in experiment [15]: ATP-citrate lyase (ACLY), ACLY (gene 47)
In words: LTEA_HepaRG_ACLY: Life Technologies and Expression Analysis (LTEA) Assay for ATP-citrate lyase (ACLY) using HepaRG (AID 2283466). A digest of the protocol: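 Differentiated HepaRG cells exposed 48 h in serum-free induction medium to eight half-log concentrations up to 100 uM in 0.5% DMSO, duplicates. Transcript measured by Fluidigm TaqMan qRT-PCR, normalized to ACTB, GAPDH, POLR2A; bidirectional fit versus DMSO.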

Read-out in experiment [16]: Peroxisomal acyl-coenzyme A oxidase 1 (ACOX1) gene, ACOX1 (gene 51)
Briefly: LTEA_HepaRG_ACOX1: Life Technologies and Expression Analysis (LTEA) Assay for Peroxisomal acyl-coenzyme A oxidase 1 (ACOX1) gene using HepaRG (AID 2283467). A digest of the protocol:
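HepaRG cells, plated 48 h then switched to serum-free induction medium, were exposed in duplicate for 48 h to 8-point half-log concentrations up to 100 uM in 0.5% DMSO. ACOX1 mRNA was measured by qRT-PCR, normalized to ACTB/GAPDH/POLR2A, and fitted bidirectionally versus DMSO.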

Read-out in experiment [17]: Alkaline Phosphatase, Placental (ALPP) gene, ALPP (gene 250)
Briefly: LTEA_HepaRG_ALPP: Life Technologies and Expression Analysis (LTEA) Assay for Alkaline Phosphatase, Placental (ALPP) gene using HepaRG (AID 2283468). In short, it runs like this: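 Differentiated human HepaRG cells were plated and cultured 48 h, then exposed in duplicate for 48 h in serum-free induction medium to eight half-log concentrations from 100 uM in 0.5% DMSO. ALPP mRNA was measured by TaqMan qRT-PCR, normalized to ACTB, GAPDH, POLR2A.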

Read-out in experiment [18]: Bcl-2 (BAD) gene, BAD (gene 572)
Briefly: LTEA_HepaRG_BAD: Life Technologies and Expression Analysis (LTEA) Assay for Bcl-2 (BAD) gene using HepaRG (AID 2283469). A digest of the protocol: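 Differentiated HepaRG cells were exposed in duplicate in 0.5% DMSO for 48 h to eight-point half-log concentrations up to 100 uM. BAD mRNA was measured by Fluidigm TaqMan qRT-PCR, normalized to ACTB, GAPDH and POLR2A, and fitted bidirectionally against DMSO.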

Read-out in experiment [19]: Bcl-2 (BAX) gene, BAX (gene 581)
In words: LTEA_HepaRG_BAX: Life Technologies and Expression Analysis (LTEA) Assay for Bcl-2 (BAX) gene using HepaRG (AID 2283470). A digest of the protocol: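 HepaRG (human liver), 48 h exposure, duplicate wells. 8-pt curve, half-log from 100 uM, 0.5% DMSO. BAX transcript by TaqMan qRT-PCR; ACTB/GAPDH/POLR2A normalization; gain or loss vs DMSO baseline.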

The structures appear in SMILES notation. Active and inactive are the calls of the source. How the source made its calls: active means hit-call score of the fitted dose curve at least 0.9, where 1 is the maximum; inactive means score below 0.9.

Data on three compounds can be found in PubChem BioAssay (EPA / NIEHS).

As a reminder, the AC50 is the concentration giving half of the maximal activity seen.

Chain of Broad substrate specificity ATP-binding cassette transporter ABCG2 (Homo sapiens) (Q9UNQ0 whole entry, looked up): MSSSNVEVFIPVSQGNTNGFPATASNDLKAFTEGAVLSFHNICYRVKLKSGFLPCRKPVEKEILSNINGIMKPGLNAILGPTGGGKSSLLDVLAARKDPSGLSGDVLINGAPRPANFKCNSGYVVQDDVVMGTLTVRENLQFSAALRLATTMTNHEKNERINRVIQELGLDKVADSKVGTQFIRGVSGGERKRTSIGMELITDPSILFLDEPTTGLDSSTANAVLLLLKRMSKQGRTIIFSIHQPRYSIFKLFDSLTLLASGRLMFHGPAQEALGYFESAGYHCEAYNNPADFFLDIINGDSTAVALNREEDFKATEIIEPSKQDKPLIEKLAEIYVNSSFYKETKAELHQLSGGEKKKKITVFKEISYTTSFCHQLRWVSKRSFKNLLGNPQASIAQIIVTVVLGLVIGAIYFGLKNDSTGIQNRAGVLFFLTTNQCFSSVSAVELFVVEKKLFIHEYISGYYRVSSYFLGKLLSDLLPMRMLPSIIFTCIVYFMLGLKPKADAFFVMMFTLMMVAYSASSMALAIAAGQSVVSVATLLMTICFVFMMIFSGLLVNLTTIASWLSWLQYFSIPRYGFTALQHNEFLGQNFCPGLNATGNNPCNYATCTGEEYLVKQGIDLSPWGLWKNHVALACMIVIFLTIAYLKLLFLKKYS

On to `Clc1ccc(C(c2ccc(Cl)cc2)C(Cl)Cl)cc1`, for which the outcome in experiment [1], in [2], in experiment [3], in [5], in experiment [6] and in [7] was inactive. The call in [8], in [10], in experiment [11], in experiment [14], in [15] and in [16] was inactive. Besides, the compound was classed as inactive in [18] and in experiment [19]. In addition, the AC50 in experiment [4] was 29.5 µM (active); in experiment [9], 31.6 µM (active); in experiment [12], 81.8 µM (active); in experiment [13], 19.3 µM (active); in experiment [17], 50 µM (active).

In the case of `CS(=O)(=O)NC(=O)c1cc(Oc2ccc(C(F)(F)F)cc2Cl)ccc1[N+](=O)[O-]`, the outcome in [1], in [2], in experiment [3], in experiment [5], in [6] and in experiment [7] was inactive. Also, the compound was classed as inactive in [8], in [10], in experiment [11], in experiment [14], in experiment [15] and in experiment [16]. Besides, the compound was called inactive in experiment [17], in experiment [18] and in experiment [19]. Besides, the AC50 was 39.3 µM (active) in experiment [4], 0.644 µM (active) in [9], 50 µM (active) in [12] and 6.32 µM (active) in experiment [13].

`CCCCC(CC)COC(=O)c1ccc(C(=O)OCC(CC)CCCC)c(C(=O)OCC(CC)CCCC)c1` (stereo not given): the compound was classed as inactive in experiment [1], in experiment [2], in [3], in [5], in experiment [6] and in [7]. For the same compound, the result in experiment [8], in experiment [9], in experiment [12], in experiment [13], in experiment [14] and in [15] was inactive. Besides, the compound was called inactive in experiment [16], in [17], in experiment [18] and in [19]. Besides, in experiment [4], the AC50 was 50 µM (active).
